# Measured values published in ChEMBL document CHEMBL4888484, “Replenishing the malaria drug discovery pipeline: Screening and hit evaluation of the MMV Hit Generation Library 1 (HGL1) against asexual blood stage Plasmodium falciparum ,using a nano luciferase reporter read-out” (2022).
# The campaign covered roughly 150,000 compounds. About 540 (0.36%) showed an effect of 50% or more. Shown is part of a subset that was picked to be rich in strong results.
# Test system: Plasmodium falciparum
# Experiment: Primary screen in NF54 nanoGlo assay, in single point, at 2uM, 72h; a lower Z score goes with more inhibition
# Format: functional, Erythrocyte
# Details: timepoint 72 hour
Compound,% Inhibition [%],Z score
CC(C)(C[C@H]1CCCN(C(=O)C2(C)CCCC2)C1)C(N)=O,-4,0.57
CC(CCc1cccn1C)NC(=O)NC1CCN(c2cnn(C)c2)C1 (stereo not drawn),-1,0.08
Nc1c2c(nc3c1cnn3-c1cc(F)cc(F)c1)CCCC2=O,-9,1.23
O=C(NCc1ccc(Br)cc1)NC1CC2OCCCC12 (stereo not drawn),-11,1.4
Cc1cc(CN(C)C(=O)[C@H]2CC(=O)N(c3ccccc3)C2)no1,-3,0.62
CN(CCNC(=O)CCc1cn(-c2ccccc2)nc1-c1ccc2c(c1)OCO2)C1CCCCC1,63,-8.26
COc1ccnc(C(=O)N(Cc2cnn(C)c2)C(C)C)c1,-10,1.37
Cc1sc2ncnc(Nc3ccc4c(c3)OCO4)c2c1C,-3,0.37
Cc1cc(C)nc(NC[C@H]2CCCO2)n1,-5,0.64
NC(=O)CN1CCC(Nc2nc3ccccc3n2CCO)CC1,-7,1.08
Cc1ccccc1-n1c(=O)n(C2CCCCC2)c(=O)c2c1ncn2Cc1ccccc1,-1,0.09
CCn1cc(C(=O)O)c(=O)c2cc(F)c(N3CCN(S(=O)(=O)c4ccccc4)CC3)cc21,34,0.66
CC1CC(C)CN(C(=O)c2ccc3c(=O)n4c(nc3c2)CCCC4)C1 (stereo not drawn),-3,0.52
CCn1cc(-c2cccc(C(=O)N[C@@H](C)c3nc(C)sc3C)c2)cn1,-4,0.85
Cc1cc(C)nc(NCCC[C@H]2CCCCO2)n1,54,0.94
Cn1c(N)c(S(=O)(=O)N2CCN(c3ccccc3Cl)CC2)c(=O)n(C)c1=O,59,-11.06
C[C@H](NCC1(c2c(F)cccc2F)CC1)c1cnn(C)c1,-3,0.45
Clc1ccc(COc2ccc(Br)cc2CNc2ccc(-c3nc4ccccc4o3)cc2)c(Cl)c1,-39,4.57
COc1ccc(Cl)cc1[C@H](C)NCc1nncn1C1CC1,-13,2.01
Cc1ccsc1CN(Cc1cccnc1)CC(C)C,-9,0.87
COC[C@H]1CCCN1S(=O)(=O)N1CCC(c2cc[nH]n2)CC1,-7,0.81
COc1ccc(-c2nc3ccc(Cc4ccc5nc(-c6ccc(OC)cc6)c(-c6ccc(OC)cc6)nc5c4)cc3nc2-c2ccc(OC)cc2)cc1,11,-2.21
CC[n+]1c(/C=C/N(C)c2ccccc2)oc2ccccc21,80,-10.29
FC(F)Oc1ccc(-c2c[n+](-c3cccc(C(F)(F)F)c3)c3n2CCCCC3)cc1,39,-3.9
COCCCCC(=O)N1CCC[C@H](N)[C@@H]1c1ccccc1OC,4,-0.43
COc1ccc(N2CCN(Cc3ccc(-c4ccccc4)cc3)CC2)cc1,5,-1
CCOC1CC(NCc2c[nH]nc2-c2cccnc2)C12CCC2 (stereo not drawn),-10,1.18

Compound,% Inhibition [%],Z score
Cc1ccc[n+](Cc2ccc3ccccc3n2)c1,59,-7.89
CNC(=O)c1[nH]nc2c1CN(CC(=O)Nc1cccc(C)c1C)CC2,-5,0.76
O=C(Nc1ccc(N2CCOCC2)cc1)[C@H]1CCN(c2cn[nH]c(=O)c2)C1,-14,1.91
Cc1nn(C(C)(C)C)c2nc(C3CC3)cc(C(=O)N3CCN(c4ccccc4)CC3)c12,7,-1.07
N[C@@H]1CCN(C(=O)c2cccnc2Oc2cccc(Br)c2)C1,-12,1.38
COc1ccc(-c2cc(C(=O)N[C@H]3CCN(c4ccc(=O)n(C)n4)C3)c(C)n2C)cc1,67,-11.23
c1cc(CN2CCC[C@H](CN3CCCC3)C2)co1,-3,0.59
CCCN(CCC)C(=O)CN1CCN(Cc2ccc3c(c2)CCO3)CC1,-11,1.43
C=C1C(C)(C)[C@@H]2CC[C@@]1(C(=O)N1CCn3c(C(N)=O)cnc3C1)C2,-14,2.1
Cc1nnc(CN(C)Cc2ccc3ccccc3n2)o1,-21,2.06
Cn1nnc(CNC[C@H](O)c2ccc(Cl)c(Cl)c2)n1,5,-1.08
O=C(Nc1cccnc1)c1ccc(-c2ccc(Cl)c(Cl)c2)o1,64,-16.5
Cc1ccc2c(C3=CCN(C(=O)c4cnc5[nH]c(=O)[nH]c(=O)c5c4)CC3)c[nH]c2c1,6,-1.15
COc1cccc(-c2cc(O)cc(CC[C@H]3CCCCN3)c2)n1,80,-13.26
Cc1ccc(C(=O)N(Cc2cccc(F)c2)c2ccc(CC(=O)N[C@@H](C)c3ccccc3)cc2)cc1,74,-8.26
O=C(Nc1ccc(-n2cnnn2)cc1)c1coc(-c2ccccc2)n1,-6,1.22
Cc1c(C)n(C[C@@H](O)CNC2CCCC2)c2c(Cl)cccc12,48,-6.21
O=C1NC(=O)[C@@H]2CN(S(=O)(=O)c3cc(F)cc(Cl)c3)C[C@H]12,37,0.7
CNc1snc(C)c1C(=O)N1CCN(Cc2ccc(-c3cccc(F)c3)s2)CC1,2,-0.21
Cc1ccc(Cl)cc1N1CCN(C(=O)N2CCC(C)CC2)CC1,0,-0.01
Cc1cccc(N2C(=O)C3C4C=CC(C4=C4CCCCC4)C3C2=O)c1 (stereo not drawn),0,0.03
COc1ccc(-c2cc3nc(C)cc(N4CCN(C/C=C/c5ccccc5)CC4)n3n2)cc1OC,51,-9.31
Cc1cc(C(=O)N[C@H]2CCOC[C@@H]2OCc2ccccc2)c(C)n1C,8,-1.34
Cc1nc(-c2c(C)c(C)nn(C)c2=O)sc1C(=O)NC[C@H](C)N1CCc2ccccc21,31,-3.46
CCOC(=O)c1cc2n(n1)C[C@@](C)(C(=O)NCCC(C)C)N(c1ccc(C)c(C)c1)C2=O,-6,0.75
O=C(NCc1c(F)cccc1Cl)c1cnc(-c2cccnc2)nc1,-19,1.75
CCN1C[C@H](Nc2ncccc2C#N)[C@@H](OC)C1,-13,1.15
